Active and inactive are the calls of the source. Unless noted, no stated cut-off is given here; in the data, active means inhibition above about 44%; inactive means the rest.
What was measured:
[1] = StAR promoter reporter inhibitors, counter-screen for LRH-1 inverse agonist project, cell-based, luminescence, high throughput (AID 651611; in the data active means inhibition above about 28%); conditions: StAR promoter luciferase reporter counterscreen, at 3.6 µM, hits give high values
[2] = target: Nuclear receptor subfamily 5 group A member 2 (Homo sapiens) (UniProt O00482); assay: NR5A2 activity suppression in reporter cells – cell-based, luminescence, confirmation (AID 651613; in the data active means inhibition above about 42%;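 further: HEK293T cells co-transfected with LRH-1 and StAR promoter luciferase reporter; 0% = vehicle wells and 100% = parental cells lacking receptor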); conditions: cell-based LRH-1 luciferase reporter, inverse agonism; at 3.6 µM; hits give high values
[3] = target: Steroidogenic factor 1 (Homo sapiens) (UniProt Q13285); assay: inverse agonism at SF1 nuclear receptor – cell-based, luminescence, high throughput, counter-screen for LRH-1 inverse agonist project (AID 651614); conditions: cell-based SF1 luciferase reporter, at 3.6 µM, hits give high values;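 further: cells cotransfected with StAR promoter reporter and SF1 expression vector; 0% = vehicle on cells with receptor and 100% = vehicle on cells lacking receptor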
[4] = compounds suppressing VP16-driven luciferase signal – cell-based, luminescence, high throughput, counter-screen for LRH-1 inverse agonist project (AID 651615; in the data active means inhibition above about 33%); conditions: Gal4-VP16 luciferase reporter cells, at 3.6 µM, hits give high values

Sequence of Nuclear receptor subfamily 5 group A member 2 (Homo sapiens) (O00482 whole entry, looked up): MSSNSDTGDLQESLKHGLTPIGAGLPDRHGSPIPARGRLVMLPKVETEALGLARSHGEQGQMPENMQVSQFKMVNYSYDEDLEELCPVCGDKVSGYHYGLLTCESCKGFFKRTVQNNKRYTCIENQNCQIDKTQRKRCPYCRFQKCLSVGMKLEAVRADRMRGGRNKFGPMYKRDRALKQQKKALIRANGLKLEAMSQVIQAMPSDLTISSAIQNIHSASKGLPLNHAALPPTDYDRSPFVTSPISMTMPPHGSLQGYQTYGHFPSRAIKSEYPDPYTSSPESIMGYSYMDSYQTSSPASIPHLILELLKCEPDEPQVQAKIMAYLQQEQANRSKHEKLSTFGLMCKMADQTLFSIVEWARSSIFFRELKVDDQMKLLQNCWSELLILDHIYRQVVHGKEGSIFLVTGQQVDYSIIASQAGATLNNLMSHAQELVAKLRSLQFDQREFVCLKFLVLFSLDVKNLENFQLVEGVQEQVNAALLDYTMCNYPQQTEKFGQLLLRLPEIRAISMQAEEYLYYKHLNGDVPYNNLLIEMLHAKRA
Sequence of Steroidogenic factor 1 (Homo sapiens) (Q13285 whole entry, looked up, the tested form may be a part): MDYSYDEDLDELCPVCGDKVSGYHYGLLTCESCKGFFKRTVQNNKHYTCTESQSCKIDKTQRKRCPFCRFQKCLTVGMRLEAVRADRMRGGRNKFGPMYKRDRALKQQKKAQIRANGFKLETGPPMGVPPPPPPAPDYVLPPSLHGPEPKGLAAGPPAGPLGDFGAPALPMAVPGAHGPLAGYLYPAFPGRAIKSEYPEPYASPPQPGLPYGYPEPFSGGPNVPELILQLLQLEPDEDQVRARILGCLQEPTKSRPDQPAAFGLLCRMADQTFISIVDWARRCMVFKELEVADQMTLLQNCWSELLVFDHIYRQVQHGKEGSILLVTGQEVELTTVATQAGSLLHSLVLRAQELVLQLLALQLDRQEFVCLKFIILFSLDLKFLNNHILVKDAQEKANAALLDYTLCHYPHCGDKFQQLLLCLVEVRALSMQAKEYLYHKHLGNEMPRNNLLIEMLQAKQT

CNc1c2cccc(C)c2nc2c(C(=O)NCCN(C)C)cccc12
inhibition [1]: 80.3% (active) | inhibition [2]: 109% (active) | inhibition [3]: 98% (active) | inhibition [4]: 74.7% (active)

COc1ccc(-c2cc(C(F)F)n3ncc(C(=O)N4CCc5ccccc5C4)c3n2)cc1
inhibition [1]: 17.2% (inactive) | inhibition [2]: 58.3% (active) | inhibition [3]: 56.7% (active) | inhibition [4]: -2.06% (inactive)

COc1ccc(-n2c(N)c(C(=O)NCc3cccnc3)sc2=S)cc1
inhibition [1]: 4.01% (inactive) | inhibition [2]: 48.7% (active) | inhibition [3]: 50.4% (active) | inhibition [4]: -1.03% (inactive)

CC(=O)Nc1cc(-c2cccc(F)c2)cn2c(-c3ccc(S(C)(=O)=O)cc3)cnc12
inhibition [1]: 8.88% (inactive) | inhibition [2]: 50.2% (active) | inhibition [3]: 54.6% (active) | inhibition [4]: -14.3% (inactive)

C=CCNC(=S)N/N=C/c1ccc(N(CC)Cc2ccccc2)cc1
inhibition [1]: 11.4% (inactive) | inhibition [2]: 38.4% (inactive) | inhibition [3]: 24.4% (inactive) | inhibition [4]: 6.68% (inactive)

CN(C)CCNC(=O)c1cccc2nc3cccc(F)c3nc12
inhibition [1]: 63.9% (active) | inhibition [2]: 81.5% (active) | inhibition [3]: 72.1% (active) | inhibition [4]: 55% (active)

CCOc1ccc(CCNC(=O)CN2C(=O)NC3(CCc4ccccc43)C2=O)cc1OCC (stereo unspecified)
inhibition [1]: 13.9% (inactive) | inhibition [2]: 49.8% (active) | inhibition [3]: 45.7% (active) | inhibition [4]: -14% (inactive)

CCOc1ccc(C(C)=O)cc1COC(=O)c1cc([N+](=O)[O-])ccc1N1CCOCC1
inhibition [1]: 15.1% (inactive) | inhibition [2]: 58.2% (active) | inhibition [3]: 55.5% (active) | inhibition [4]: 7.41% (inactive)

COc1cc(NC(=O)CN2C(=O)NC(c3ccccc3)(c3ccccc3)C2=O)c(C)cc1[N+](=O)[O-]
inhibition [1]: 24.1% (inactive) | inhibition [2]: 46% (active) | inhibition [3]: 35.3% (inactive) | inhibition [4]: 9.47% (inactive)

CC(O)(c1ccc(F)c(F)c1)c1nc(-c2ccc(S(C)(=O)=O)cc2)cs1 (stereo unspecified)
inhibition [1]: 3.51% (inactive) | inhibition [2]: 53.5% (active) | inhibition [3]: 49.5% (active) | inhibition [4]: -2.47% (inactive)

CCc1cc(=O)oc2cc3occ(-c4ccc(OC)c(F)c4)c3cc12
inhibition [1]: 26.4% (inactive) | inhibition [2]: 75% (active) | inhibition [3]: 60.6% (active) | inhibition [4]: 23.1% (inactive)

O=C(CN1C(=O)NC2(CCCCC2)C1=O)NCCc1c[nH]c2ccccc12
inhibition [1]: 10.1% (inactive) | inhibition [2]: 47.8% (active) | inhibition [3]: 56.5% (active) | inhibition [4]: 3.42% (inactive)

Cc1cc(NC(=O)c2ccc([N+](=O)[O-])o2)ccc1NC(=O)c1ccco1
inhibition [1]: 1.92% (inactive) | inhibition [2]: 50.6% (active) | inhibition [3]: 55.5% (active) | inhibition [4]: -13.8% (inactive)

CCOc1ccc(CCNC(=O)COC(=O)Cc2c[nH]c3ccccc23)cc1OCC
inhibition [1]: 9.43% (inactive) | inhibition [2]: 56.5% (active) | inhibition [3]: 56.3% (active) | inhibition [4]: -0.69% (inactive)

CCOc1cc(/C=N/Nc2nnc(C)n2N)ccc1O
inhibition [1]: -6% (inactive) | inhibition [2]: 18.2% (inactive) | inhibition [3]: 22.2% (inactive) | inhibition [4]: 2.17% (inactive)

O=C1/C(=C/c2ccccc2)CN(C(=O)CCN2CCOCC2)C/C1=C\c1ccccc1
inhibition [1]: 21.9% (inactive) | inhibition [2]: 44.3% (active) | inhibition [3]: 56.7% (active) | inhibition [4]: 55.2% (active)

CCC(=O)N1CCN(c2ccc(NC(=O)c3ccc([N+](=O)[O-])o3)cc2)CC1
inhibition [1]: 17.6% (inactive) | inhibition [2]: 78% (active) | inhibition [3]: 68.4% (active) | inhibition [4]: -25% (inactive)

c1ccc2c(c1)CC1(CCCC1)n1nnnc1-2
inhibition [1]: 5.24% (inactive) | inhibition [2]: 52.2% (active) | inhibition [3]: 42.5% (inactive) | inhibition [4]: -5.69% (inactive)

CC(C)OC(=O)C(=O)NNc1ccccc1
inhibition [1]: 12.3% (inactive) | inhibition [2]: 12.2% (inactive) | inhibition [3]: 4.1% (inactive) | inhibition [4]: 11.9% (inactive)

O=C(COC(=O)C1CCCCC1)NCCc1ccccc1
inhibition [1]: 3.93% (inactive) | inhibition [2]: 50.9% (active) | inhibition [3]: 41.5% (inactive) | inhibition [4]: -5.95% (inactive)

O=C(Cc1ccc(S(=O)(=O)N2CCCC2)s1)Nc1cccc([N+](=O)[O-])c1
inhibition [1]: 7.13% (inactive) | inhibition [2]: 51.3% (active) | inhibition [3]: 46.5% (active) | inhibition [4]: 1.81% (inactive)

O=[N+]([O-])c1cnccc1Nc1ccccc1
inhibition [1]: 7.45% (inactive) | inhibition [2]: 62% (active) | inhibition [3]: 58.9% (active) | inhibition [4]: 1.98% (inactive)

COc1ccccc1NC(=O)CN1CCN(CC(=O)Nc2ccc3c(c2)OCCO3)CC1
inhibition [1]: 6.64% (inactive) | inhibition [2]: 56.8% (active) | inhibition [3]: 49.5% (active) | inhibition [4]: -7.19% (inactive)

N#Cc1ccccc1NC(=O)c1ccccc1OCC(=O)Nc1ccc2c(c1)oc1ccccc12
inhibition [1]: 13.3% (inactive) | inhibition [2]: 33.9% (inactive) | inhibition [3]: 23.9% (inactive) | inhibition [4]: 4.76% (inactive)

Source: PubChem BioAssay
